Results filed as inconclusive are left out. Calls of active or inactive are those of the source. Calls come from the whole dose curve; as a rule, active = well fitted curve in the direction sought with a large enough effect in the repeat runs; inconclusive = weak or mixed curves; inactive = no such curve, though single readings can be large; an effect the other way counts as inactive or inconclusive.
How the values were obtained:
[1] = A CellTox Green Cytotoxicity Assay to monitor cytotoxicity in HEK293 cells - 24 hour (AID 1224875); note: nearly all actives have a fitted effect of over 45% in size; note: potency is the fitted concentration of half-maximal effect
In short: (§1)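 Fluorescence intensity, read at 0, 8, 16, 24, 32 and 40 h of compound treatment, reflected dye binding to DNA of dead HEK293 cells; compounds (23 nL, DMSO) were added 5 h after plating cells with reagent.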

[2] = qHTS RealTime-Glo MT Cell Viability Assay in HepG2 cells - 32 hour (AID 1224877); note: nearly all actives have a fitted effect of over 55% in size; note: potency is the fitted concentration of half-maximal effect
In short: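 Real-time, nonlytic viability: 600 HepG2 cells/well mixed with NanoLuc enzyme plus prosubstrate; 5 h settle, compound (DMSO) added by pintool; luminescence monitored over 40 h at 37 C.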

[3] = A CellTox Green Cytotoxicity Assay to monitor cytotoxicity in HepG2 cells - 24 hour (AID 1224878); note: nearly all actives have a fitted effect of over 45% in size; note: potency is the fitted concentration of half-maximal effect
In short: (§2)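 Using 1536-well format, dye-containing HepG2 suspension was seeded, allowed 5 h at 37 C/5% CO2, dosed by pintool with compounds, positive and negative controls, and imaged for fluorescence across 40 h.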

[4] = A CellTox Green Cytotoxicity Assay to monitor cytotoxicity in HepG2 cells - 40 hour (AID 1224879); note: nearly all actives have a fitted effect of over 40% in size; note: potency is the fitted concentration of half-maximal effect
In short: as §2

[5] = qHTS RealTime-Glo MT Cell Viability Assay in HEK293 cells - 0 hour (AID 1224880); note: top concentration of the series differs between compounds; nearly all actives have a fitted effect of over 45% in size
In short: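 Viable HEK293 cells reduce a cell-permeant prosubstrate; the product diffuses out and is consumed by NanoLuc in the medium to give light. Compounds went in after a 5 h incubation and plates were read over the treatment course.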

[6] = A CellTox Green Cytotoxicity Assay to monitor cytotoxicity in HEK293 cells - 32 hour (AID 1224881); note: nearly all actives have a fitted effect of over 40% in size; note: potency is the fitted concentration of half-maximal effect
In short: as §1

[7] = A CellTox Green Cytotoxicity Assay to monitor cytotoxicity in HepG2 cells - 0 hour (AID 1224882); note: nearly all actives have a fitted effect of over 35% in size
In short: as §2

[8] = A CellTox Green Cytotoxicity Assay to monitor cytotoxicity in HepG2 cells - 32 hour (AID 1224883); note: nearly all actives have a fitted effect of over 50% in size; note: potency is the fitted concentration of half-maximal effect
In short: as §2

[9] = A CellTox Green Cytotoxicity Assay to monitor cytotoxicity in HEK293 cells - 8 hour (AID 1224884); note: nearly all actives have a fitted effect of over 35% in size; note: potency is the fitted concentration of half-maximal effect
In short: as §1

[10] = A CellTox Green Cytotoxicity Assay to monitor cytotoxicity in HepG2 cells - 16 hour (AID 1224876); note: nearly all actives have a fitted effect of over 45% in size; note: potency is the fitted concentration of half-maximal effect
In short: as §2

Measured: Potency

CCOC=C(C(=O)OCC)C(=O)OCC
not listed: [10]
inactive: all other assays above

COc1cc(OC)nc(NC(=O)NS(=O)(=O)Nc2ccccc2C(=O)N(C)C)n1
not listed: [10]
inactive: all other assays above

Nc1ccc2c(S(=O)(=O)O)cccc2c1S(=O)(=O)O
not listed: [5] | [10]
inactive: all other assays above

CN[C@H]1CC[C@@H](c2ccc(Cl)c(Cl)c2)c2ccc(S(N)(=O)=O)cc21
inactive: [7]
active: [1] 21.9 µM | [2] 19.5 µM | [3] 13.8 µM | [4] 13.8 µM | [6] 24.5 µM | [8] 13.8 µM | [9] 54.9 µM

Cc1cccc2c1ccc1ccccc12
not listed: [4] | [10]
inactive: all other assays above

O=C1CCC(=O)N1
not listed: [5] | [10]
inactive: all other assays above

Cc1ccc2sc3cccc(C)c3c2c1
not listed: [10]
inactive: all other assays above

CCCCCCCCc1ccc(Nc2ccc(CCCCCCCC)cc2)cc1
not listed: [4] | [10]
inactive: all other assays above

CC/C(=C(/c1ccc(O)cc1)c1ccc(OCCN(C)C)cc1)c1ccccc1
inactive: [5] | [7]
active: [1] 25.7 µM | [2] 14.4 µM | [3] 18.2 µM | [4] 12.9 µM | [6] 22.9 µM | [8] 14.4 µM | [9] 28.8 µM

O=C1c2ccccc2C(=O)c2c(Cl)cccc21
not listed: [5] | [10]
inactive: all other assays above

Cc1cccc(C)c1C
not listed: [10]
inactive: all other assays above

S=C1NC=NC2N=CNC12 (stereo unspecified)
not listed: [4] | [10]
inactive: all other assays above

CC(C)c1ccc2sc3ccccc3c(=O)c2c1
active: [4] 19.5 µM
not listed: [10]
inactive: all other assays above

O=[N+]([O-])c1ccc(O)c2ncccc12
inactive: [1] | [2] | [3] | [6] | [9]
active: [4] 4.25 µM

O=C(Nc1ccccc1)c1cc(Cl)ccc1O
inactive: [1] | [10] | [5] | [6] | [7]
active: [4] 49 µM | [8] 49 µM

O=[N+]([O-])c1ccc(CO)cc1
not listed: [10]
inactive: all other assays above

CCN(CC)c1ccc2c(c1)Oc1cc(N(CC)CC)ccc1C21OC(=O)c2ccccc21
active: [1] 19 µM | [3] 23.9 µM | [4] 23.9 µM | [6] 19 µM | [8] 23.9 µM | [9] 23.9 µM
inactive: [2] | [5]

Cc1ccc(Cl)c(N)c1Cl
inactive: [10] | [7] | [9]

COc1c(Br)cc(Br)c(C)c1Br
inactive: [1] | [2] | [5] | [6] | [7] | [9]

Clc1nc(C(Cl)(Cl)Cl)c(Cl)c(Cl)c1Cl
inactive: [10] | [5] | [7]
active: [3] 43.6 µM | [4] 43.6 µM | [8] 43.6 µM

Cc1cc(C)c(O)c(C(C)(C)C)c1
active: [1] 24.5 µM | [6] 27.5 µM
inactive: [2] | [3] | [7] | [8] | [9]

CCC(O)CO (stereo unspecified)
not listed: [4] | [10]
inactive: all other assays above

Cc1cc(F)ccc1-c1cc(N2CC[C@@H](O)[C@H]2CO)ncc1N(C)C(=O)C(C)(C)c1cc(C(F)(F)F)cc(C(F)(F)F)c1
active: [10] 43 µM | [2] 38.3 µM | [3] 38.3 µM | [8] 43 µM
inactive: [7] | [9]

CC(C)=NNC(N)=S
not listed: [4] | [10]
inactive: all other assays above

N#Cc1nc(Cl)c(Cl)c(Cl)c1Cl
active: [10] 49 µM | [2] 19.5 µM | [3] 49 µM | [4] 24.5 µM | [8] 27.5 µM
inactive: [7] | [9]

From PubChem BioAssay (Tox21)
